Results taken from PubChem BioAssay AID1159580 (chemical genetic matrix, 2015).
Hit rate of the full screen: of about 5,500 compounds, about 2,000 (36%) were called active. Roughly 18% stayed inconclusive and do not appear here. No stated cut-off is given here; in the data, active means normalized growth mostly below about 0.91 (no sharp cut-off); inconclusive means no clear call, values can overlap the other calls; inactive means mostly above about 0.92. The list shows a part of the results.

Assay: chemical genetic growth profiling, strain panel (AID 1159580);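 further: tested at 20 µM; growth read once vehicle control cultures reached saturation at 30 °C; 1 = growth at the plate median or of vehicle wells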
Conditions: growth OD
[1] = S. cerevisiae deletion strains, locus YAL013W, strain DEP1, stronger effect = lower value
[2] = S. cerevisiae deletion strains, locus YDR150W, strain NUM1, stronger effect = lower value
[3] = S. cerevisiae deletion strains, locus YGR078C, strain PAC10, stronger effect = lower value
[4] = S. cerevisiae deletion strains, locus YJR075W, strain HOC1, stronger effect = lower value
[5] = S. cerevisiae deletion strains, locus YMR263W, strain SAP30, stronger effect = lower value
[6] = S. cerevisiae deletion strains, locus YNL322C, strain KRE1, stronger effect = lower value
[7] = S. cerevisiae deletion strains, locus YPL055C, strain LGE1, stronger effect = lower value

Measured: normalized growth

CCC(=O)c1c(C)c(C)c(C)c(C)c1C
inactive: [1] 0.985 | S. cerevisiae deletion strains, locus YBR229C, strain ROT2, stronger effect = lower value 0.992 | S. cerevisiae deletion strains, locus YCL061C, strain MRC1, stronger effect = lower value 0.988 | S. cerevisiae deletion strains, locus YDL101C, strain DUN1, stronger effect = lower value 0.99 | S. cerevisiae deletion strains, locus YDL134C, strain PPH21, stronger effect = lower value 0.984 | [2] 1.01 | S. cerevisiae deletion strains, locus YEL061C, strain CIN8, stronger effect = lower value 0.975 | [3] 1 | S. cerevisiae deletion strains, locus YHR030C, strain SLT2, stronger effect = lower value 0.95 | S. cerevisiae deletion strains, locus YHR087W, strain rtc3, stronger effect = lower value 0.959 | S. cerevisiae deletion strains, locus YJL187C, strain SWE1, stronger effect = lower value 0.995 | S. cerevisiae deletion strains, locus YJR043C, strain POL32, stronger effect = lower value 0.983 | [4] 0.948 | S. cerevisiae deletion strains, locus YKL190W, strain CNB1, stronger effect = lower value 0.983 | S. cerevisiae deletion strains, locus YLR039C, strain RIC1, stronger effect = lower value 1.1 | S. cerevisiae deletion strains, locus YLR058C, strain SHM2 (second series), stronger effect = lower value 0.967 | S. cerevisiae deletion strains, locus YLR085C, strain ARP6, stronger effect = lower value 1.01 | S. cerevisiae deletion strains, locus YLR262C, strain YPT6, stronger effect = lower value 1.06 | S. cerevisiae deletion strains, locus YML094W, strain GIM5, stronger effect = lower value 0.977 | S. cerevisiae deletion strains, locus YMR219W, strain ESC1, stronger effect = lower value 0.986 | [5] 0.977 | S. cerevisiae deletion strains, locus YNL153C, strain GIM3, stronger effect = lower value 0.982 | S. cerevisiae deletion strains, locus YNL298W, strain CLA4 (second series), stronger effect = lower value 0.966 | [6] 0.997 | S. cerevisiae deletion strains, locus YNR030W, strain Alg12, stronger effect = lower value 0.954 | S. cerevisiae deletion strains, locus YOL006C, strain TOP1, stronger effect = lower value 1.01 | [7] 0.971 | S. cerevisiae deletion strains, locus YPL241C, strain CIN2, stronger effect = lower value 0.986 | S. cerevisiae deletion strains, locus YPR135W, strain CTF4, stronger effect = lower value 0.976 | S. cerevisiae strains, strain wild type, stronger effect = lower value 0.988

CNC(=O)[C@H]1O[C@@H](n2cnc3c(NCc4ccc(I)cc4)nc(Cl)nc32)[C@H](O)[C@@H]1O
inactive: [1] 0.986 | S. cerevisiae deletion strains, locus YAL040C, strain CLN3, stronger effect = lower value 0.939 | S. cerevisiae deletion strains, locus YCL061C, strain MRC1 (second series), stronger effect = lower value 0.996 | [2] 1 | S. cerevisiae deletion strains, locus YDR363W, strain ESC2, stronger effect = lower value 0.944 | S. cerevisiae deletion strains, locus YER002W, strain NOP16, stronger effect = lower value 0.97 | [3] 0.99 | [4] 0.999 | [5] 0.995 | S. cerevisiae deletion strains, locus YMR307W, strain GAS1, stronger effect = lower value 1 | S. cerevisiae deletion strains, locus YNL128W, strain TEP1, stronger effect = lower value 0.981 | S. cerevisiae deletion strains, locus YNL175C, strain NOP13, stronger effect = lower value 0.962 | S. cerevisiae deletion strains, locus YNL197C, strain WHI3, stronger effect = lower value 0.98 | S. cerevisiae deletion strains, locus YNL224C, strain SQS1, stronger effect = lower value 0.997 | [6] 0.972 | S. cerevisiae deletion strains, locus YOR083W, strain WHI5 (second series), stronger effect = lower value 0.918 | [7] 0.937
